{"source": "PubChem BioAssay AID540303", "about": "(National Center for Advancing Translational Sciences (NCATS), 2011)", "note": "In all, about 330,000 compounds went through this assay and about 1,000 (0.3%) were called active. Not shown: some 3% with an inconclusive outcome. The call rests on the fitted dose curve; in most records, active means well fitted inhibition curve with a large enough effect; inconclusive means small, poorly fitted or top-dose-only effect; inactive means no such curve, though single readings can be large or run the other way; tested in mouse RAW 264.7 cells. This excerpt belongs to a sample that is enriched for actives. On the % scale 0 is the no-effect control and ±100 the full control effect; potency means the concentration at half of the fitted maximal effect.", "data": [{"assay": "qHTS for Inhibitors of Cell Surface uPA Generation; further: nearly all actives have a fitted effect of over 55% in size", "settings": "cell surface uPA generation assay; series mostly up to 38.3 µM; activity change, negative = inhibition: at the top concentration", "procedure,_shortened": "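Murine RAW 264.7 cells are treated for 24 h with compound up to 38.3 uM final. Cell ATP, measured by ATP-Lite, remains high if blocking the uPA cascade prevents LF from reaching the cytoplasm.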", "values": [{"smiles": "Cc1c(NS(=O)(=O)c2cccc(C(=O)Nc3ccc(SC(F)F)cc3)c2)c(=O)n(-c2ccccc2)n1C", "activity change, negative = inhibition": "-10.2% (inactive)"}, {"smiles": "COC(=O)C1=CN(Cc2ccc(OC)c(OC)c2)C=C(C(=O)OC)C1c1cccs1", "activity change, negative = inhibition": "-8.06% (inactive)"}, {"smiles": "C[C@H](O)[C@@H]1C(=O)N2CCc3ccc(N4CCOCC4)cc3[C@@H]2C[C@@H]1N(C)C(=O)C(C)(C)C", "activity change, negative = inhibition": "17.9% (inactive)"}, {"smiles": "OCCN1CCN(CCO)C1=S", "activity change, negative = inhibition": "-0.396% (inactive)"}, {"smiles": "O=c1nc(NO)ccn1C1CCCO1", "note": "(configuration not stated)", "activity change, negative = inhibition": "3.28% (inactive)"}, {"smiles": "COc1ccc2c(c1)O/C(=C\\c1ccccc1O)C2=O", "activity change, negative = inhibition": "-5.64% (inactive)"}, {"smiles": "N#CC1=C(N)Oc2cc(N)ccc2C1c1ccccc1", "note": "(configuration not stated)", "activity change, negative = inhibition": "-9.22% (inactive)"}, {"smiles": "CCC1([N+](=O)[O-])COC(c2ccc(C(C)C)cc2)OC1", "note": "(configuration not stated)", "activity change, negative = inhibition": "-8.09% (inactive)"}, {"smiles": "Cc1ccc(S(=O)(=O)n2oc(=O)c(C3CCCCC3)c2N)cc1", "activity change, negative = inhibition": "-4.82% (inactive)"}, {"smiles": "Cc1ccc2nc(-c3ccc(Br)cc3)cn2c1", "Potency": "2.82 µM (active)"}, {"smiles": "O=C1/C(=C\\c2ccc([N+](=O)[O-])cc2)CS(=O)(=O)C/C1=C/c1ccc([N+](=O)[O-])cc1", "activity change, negative = inhibition": "-3.6% (inactive)"}, {"smiles": "CN(C)CCNC(=O)c1ccc(Cl)c2cc3ccccc3nc12", "activity change, negative = inhibition": "-9.97% (inactive)"}, {"smiles": "COc1ccc(S(=O)(=O)N2CCc3ccccc32)cc1C(=O)Nc1cc(S(C)(=O)=O)ccc1Cl", "activity change, negative = inhibition": "-10.3% (inactive)"}, {"smiles": "COc1cccc(C=CC(=O)C=CC=Cc2ccccc2)c1", "activity change, negative = inhibition": "-6.72% (inactive)"}, {"smiles": "O=C(CCNC(=O)c1ccc(Cl)cc1)NC1CCCc2ccccc21", "note": "(configuration not stated)", "Potency": "5.62 µM (active)"}, {"smiles": "OC(CNCc1ccc2c(c1)OCO2)COc1ccccc1", "note": "(configuration not stated)", "activity change, negative = inhibition": "2.79% (inactive)"}, {"smiles": "CC(=O)Oc1ccc(OC(C)=O)c2c1C1C=CC2CC1", "activity change, negative = inhibition": "-6.74% (inactive)"}, {"smiles": "CC(NC(=O)c1ccccc1)C(=O)OCC(=O)Nc1cccc(S(=O)(=O)N2CCCC2)c1", "note": "(configuration not stated)", "activity change, negative = inhibition": "9.64% (inactive)"}, {"smiles": "Cc1ccc(CNC(=O)Cn2cnc3c(NCc4ccccc4)ncnc32)o1", "Potency": "11.2 µM (active)"}, {"smiles": "CCc1ccc(OCC2c3cc(OC)c(OC)cc3CCN2C(C)=O)cc1", "note": "(configuration not stated)", "activity change, negative = inhibition": "9.64% (inactive)"}, {"smiles": "CCOC(=O)c1c(C)[nH]c(C)c1S(=O)(=O)N(C)CC(=O)Nc1ccccc1C", "activity change, negative = inhibition": "15.1% (inactive)"}, {"smiles": "COC(=O)C(C)Oc1ccc2c(c1)O/C(=C\\c1cccc(Br)c1)C2=O", "note": "(configuration not stated)", "activity change, negative = inhibition": "13.6% (inactive)"}, {"smiles": "Cc1ccc(OCC(=O)OC(C)CN(C)Cc2ccccc2)cc1", "note": "(configuration not stated)", "activity change, negative = inhibition": "-3.72% (inactive)"}, {"smiles": "CCOC(=O)c1ccccc1OC(=O)Oc1ccccc1C(=O)OCC", "activity change, negative = inhibition": "-9.61% (inactive)"}, {"smiles": "Cc1ccc2c(c1)C1CN(C)CCC1N2S(=O)(=O)c1ccc(Oc2ccc([N+](=O)[O-])cc2)cc1", "note": "(configuration not stated)", "Potency": "8.91 µM (active)"}, {"smiles": "O=C(CCC(=O)N1CCN(S(=O)(=O)c2ccc(Cl)cc2)CC1)NCc1cccc(C(F)(F)F)c1", "Potency": "12.6 µM (active)"}, {"smiles": "O=C(NNC(=O)c1ccccc1O)c1ccccc1O", "activity change, negative = inhibition": "-13.1% (inactive)"}]}]}
